Assay results as given in PubChem BioAssay (Tox21).
Results filed as inconclusive are left out. Where a call stands in place of a potency, no number is given. Unmarked numbers belong to inactive results. Activity calls are given as the source filed them. The call rests on the fitted dose curve; in most records, active means well fitted cell-killing curve with a large enough effect in the repeat runs; inconclusive means weak or mixed curves, or effect the other way; inactive means flat fitted curve, though single readings scatter.

Legend:
[1] = cAMP Responsive Elements (CRE) small molecule antagonists, cell-based qHTS assay: qHTS cell viability counter screen (AID 2060913); further: nearly all actives have a fitted effect of over 40% in size
How it was run: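 CRE-bla HEK293T cells (2,000/well, 18 h) given compound plus NKH477 0.25 uM final for 3 h at 37C; viability counter-screen by CellTiter-Glo luminescence in same wells after 30 min.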

[2] = cAMP Responsive Elements (CRE) small molecule agonists, cell-based qHTS assay: qHTS cell viability counter screen (AID 2060914);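 further: viability read after 3 h of compound exposure; nearly all actives have a fitted effect of over 50% in size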
How it was run: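 CRE-bla HEK293T cells in 10% dialyzed FBS medium were exposed to compounds for 3 h at 37C after 18 h plating. CellTiter-Glo was then added in the same wells, and luminescence was read after 30 min at room temperature.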
Potency means the concentration at half of the fitted maximal effect.

| Compound | Potency [1] | Potency [2] | viability change, negative = cytotoxic [1] | activity change, negative = cytotoxicity [2] |
| --- | --- | --- | --- | --- |
| CC1=C(C(=O)O)N2C(=O)[C@@H](NC(=O)[C@H](N)C3=CCC=CC3)[C@H]2SC1 | inactive | inactive | – | – |
| CC(=O)Nc1cccc(C)c1 | inactive | inactive | – | – |
| CC(C)Cc1ccc(CC(=O)O)cc1 | inactive | inactive | – | – |
| Cc1ccccc1OCC(O)CO (stereo not given) | inactive | inactive | – | – |
| Cc1ccccc1C(=O)O | inactive | inactive | – | – |
| CCNCCO | inactive | inactive | – | – |
| Cc1cc(CC(=O)O)n(C)c1C(=O)c1ccc(Cl)cc1 | inactive | inactive | – | – |
| CCCCCCCCCCCCCCCCCCOCC(O)CO (stereo not given) | inactive | inactive | – | – |
| O=CO | – | – | -5.83% [at 8.39 µM] | -4.64% [at 8.39 µM] |
| OC(CCN1CCCCC1)(c1ccccc1)C1CC2C=CC1C2 (stereo not given) | inactive | inactive | – | – |
| O=c1[nH]c(=O)n([C@H]2C[C@H](O)[C@@H](CO)O2)cc1C(F)(F)F | inactive | inactive | – | – |
| [Cl][Bi]([Cl])([c]1ccccc1)([c]1ccccc1)[c]1ccccc1 | 30.5 µM (active) | 43 µM (active) | – | – |
| COc1ccccc1OCC(O)COC(N)=O (stereo not given) | inactive | inactive | – | – |
| Cc1ccccc1N=C(N)Nc1ccccc1C | inactive | inactive | – | – |
| O=C(c1ccc(Cl)cc1)c1ccc(Cl)cc1 | inactive | inactive | – | – |
| Cc1ccc(N(CC2=NCCN2)c2cccc(O)c2)cc1 | inactive | inactive | – | – |
| CCC1COC(=O)O1 (stereo not given) | inactive | inactive | – | – |
| CC(C)(c1ccccc1)c1ccc(Nc2ccc(C(C)(C)c3ccccc3)cc2)cc1 | inactive | inactive | – | – |
| C[C@]12C=CC(=O)C=C1[C@@H](F)C[C@@H]1[C@@H]2[C@@H](O)C[C@@]2(C)[C@H]1CC[C@]2(O)C(=O)CO | inactive | inactive | – | – |
| CN1CCN(c2c(F)cc3c(=O)c(C(=O)O)cn4c3c2SCC4)CC1 | inactive | inactive | – | – |
| COCN(COC)c1nc(N(COC)COC)nc(N(COC)COC)n1 | inactive | inactive | – | – |
| CCCC(=O)O[C@]1(C(=O)COC(=O)CC)CC[C@H]2[C@@H]3CCC4=CC(=O)CC[C@]4(C)[C@H]3[C@@H](O)C[C@@]21C | – | – | 9.89% [at 18.9 µM] | -7.63% [at 18.9 µM] |

| Compound | Potency [1] | Potency [2] | viability change, negative = cytotoxic [1] | activity change, negative = cytotoxicity [2] |
| --- | --- | --- | --- | --- |
| CCOC(=O)Cc1cccc2ccccc12 | inactive | inactive | – | – |
| CC(C)CC(C)CC(O)CC(C)C (stereo not given) | inactive | inactive | – | – |
| CC1(C)O[C@@H]2C[C@H]3[C@@H]4CCC5=CC(=O)C=C[C@]5(C)[C@H]4[C@@H](O)C[C@]3(C)[C@]2(C(=O)CO)O1 | inactive | inactive | – | – |
| Nc1ccc(Oc2cccc(Oc3ccc(N)cc3)c2)cc1 | inactive | inactive | – | – |
| O=C(O)c1ccc(O)cc1 | inactive | inactive | – | – |
| CC1(C)C(=O)N(Br)C(=O)N1Br | inactive | inactive | – | – |
| COc1c2ccoc2cc2oc(=O)ccc12 | inactive | inactive | – | – |
| C/C=C/C(=O)C1=C(C)CCCC1(C)C | inactive | inactive | – | – |
| CNCC(O)c1ccc(O)c(O)c1 (stereo not given) | inactive | inactive | – | – |
| COc1c(Cl)c(Cl)c(Cl)c(Cl)c1Cl | inactive | inactive | – | – |
| FC(F)OC(Cl)C(F)(F)F (stereo not given) | inactive | inactive | – | – |
| O=P(O)(O)OP(=O)(O)O | inactive | inactive | – | – |
| Cc1ncc(CO)c(CN)c1O | inactive | inactive | – | – |
| O=S1(=O)N=C(O)c2ccccc21 | inactive | inactive | – | – |
| O=C(c1ccccc1)c1cccc(O)c1 | inactive | inactive | – | – |
| O=C1NCC2(CCN(CCc3ccccc3)CC2)O1 | inactive | inactive | – | – |
| NS(=O)(=O)Cc1noc2ccccc12 | inactive | inactive | – | – |
| CCC(C)(C)C1CCC(=O)CC1 | inactive | inactive | – | – |
| CC[C@H](C)C(=O)O[C@H]1C[C@@H](C)C=C2C=C[C@H](C)[C@H](CC[C@@H]3C[C@@H](O)CC(=O)O3)[C@H]21 | inactive | inactive | – | – |
| Nc1cc([N+](=O)[O-])ccc1C(=O)O | inactive | inactive | – | – |
| CC(=O)[C@H]1CC[C@H]2[C@@H]3C=CC4=CC(=O)CC[C@@]4(C)[C@@H]3CC[C@]12C | inactive | inactive | – | – |
| CCCCOCCO | inactive | inactive | – | – |

| Compound | Potency [1] | Potency [2] | viability change, negative = cytotoxic [1] | activity change, negative = cytotoxicity [2] |
| --- | --- | --- | --- | --- |
| CC(C)c1c(C(=O)Nc2ccccc2)c(-c2ccccc2)c(-c2ccc(F)cc2)n1CC[C@@H](O)C[C@@H](O)CC(=O)O | inactive | inactive | – | – |
| NC(=O)NS(=O)(=O)c1ccc(Cl)cc1 | inactive | inactive | – | – |
| NC(=O)c1ccccc1N | inactive | inactive | – | – |
| C=CC(=O)NC(C)(C)CS(=O)(=O)O | inactive | inactive | – | – |
| CC(=O)N[C@@H](Cc1ccc(O)cc1)C(=O)O | inactive | inactive | – | – |
| CCCCN(CCCC)C(=S)SSC(=S)N(CCCC)CCCC | inactive | inactive | – | – |
| N=C(N)S(=O)O | inactive | inactive | – | – |
| CCC(=O)Oc1ccc(/C(CC)=C(\CC)c2ccc(OC(=O)CC)cc2)cc1 | inactive | inactive | – | – |
| CC(=O)SC[C@@H](C)C(=O)N1CCC[C@H]1C(=O)N[C@@H](Cc1ccccc1)C(=O)O | inactive | inactive | – | – |
| C1COCCN1 | inactive | inactive | – | – |
| COC(C)(C)CCO | inactive | inactive | – | – |
| CCc1nccnc1C | inactive | inactive | – | – |
| CCOC(=O)C(Br)c1ccccc1 (stereo not given) | inactive | inactive | – | – |
| CC1(C)[C@@H]2CC[C@@]1(C)[C@H](O)C2 | inactive | inactive | – | – |
| O=C(c1ccc(O)c(O)c1)c1ccc(O)cc1O | inactive | inactive | – | – |
| CCOC(OCC)C(=O)c1ccccc1 | inactive | inactive | – | – |
| C1CCC2(CCCCO2)OC1 | inactive | inactive | – | – |
| CCCC(=O)OCCC(C)CCC=C(C)C (stereo not given) | inactive | inactive | – | – |
| SC1CCCC1 | inactive | inactive | – | – |
| CNC(=S)NC | inactive | inactive | – | – |
| O=C1c2c(O)cccc2Cc2cccc(O)c21 | inactive | inactive | – | – |
| Cc1nnc(NS(=O)(=O)c2ccc(N)cc2)s1 | inactive | inactive | – | – |

| Compound | Potency [1] | Potency [2] | viability change, negative = cytotoxic [1] | activity change, negative = cytotoxicity [2] |
| --- | --- | --- | --- | --- |
| Nc1nc(N)nc(-c2cc(Cl)ccc2Cl)n1 | inactive | inactive | – | – |
| Cn1c(=O)c2[nH]cnc2n(C)c1=O | inactive | inactive | – | – |
| CNCCCN1c2ccccc2CCc2ccccc21 | inactive | inactive | – | – |
| CC1=CC(=O)c2ccccc2C1=O | inactive | inactive | – | – |
| NC12CC3CC(CC(C3)C1)C2 | inactive | inactive | – | – |
| CO[Si](CCCS)(OC)OC | inactive | inactive | – | – |
| NC(=O)c1ccccc1O | inactive | inactive | – | – |
| CCC1NC(=O)c2cc(S(N)(=O)=O)c(Cl)cc2N1 (stereo not given) | inactive | inactive | – | – |
| CC(C)(O)c1coc(S(=O)(=O)NC(=O)Nc2c3c(cc4c2CCC4)CCC3)c1 | inactive | inactive | – | – |
| COc1cc(/C=C/C(=O)O[C@H]2CC[C@]34C[C@]35CC[C@]3(C)[C@@H]([C@H](C)CCC=C(C)C)CC[C@@]3(C)[C@@H]5CC[C@H]4C2(C)C)ccc1O | inactive | inactive | – | – |
| C=CC(=O)OCC1CCCO1 (stereo not given) | inactive | inactive | – | – |
| CC(=O)OCc1ccco1 | inactive | inactive | – | – |
| C=COCC1CCC(CO)CC1 (stereo not given) | inactive | inactive | – | – |
| COc1ccc(N)c([N+](=O)[O-])c1 | inactive | inactive | – | – |
| CO[C@@]1(NC(=O)CSCC#N)C(=O)N2C(C(=O)O)=C(CSc3nnnn3C)CS[C@@H]21 | inactive | inactive | – | – |
| C#CCN(C)Cc1ccccc1 | inactive | inactive | – | – |
| CCCCCCCCCCN | inactive | inactive | – | – |
| Fc1ccc(C(c2ccc(F)cc2)N2CCN(C/C=C/c3ccccc3)CC2)cc1 | inactive | inactive | – | – |
| O=C1CN(/N=C/c2ccc([N+](=O)[O-])o2)C(=O)N1 | inactive | inactive | – | – |
| Cc1ccc(O)c(C(C)(C)C)c1 | inactive | inactive | – | – |
| CCn1c(=O)c2c(nc(/C=C/c3ccc(OC)c(OC)c3)n2C)n(CC)c1=O | inactive | inactive | – | – |
| Cc1c(C(C)C)c(=O)n(-c2ccccc2)n1C | inactive | inactive | – | – |

| Compound | Potency [1] | Potency [2] | viability change, negative = cytotoxic [1] | activity change, negative = cytotoxicity [2] |
| --- | --- | --- | --- | --- |
| CCCCCCCCCCCCCCCCCO | – | – | 0.838% [at 18.9 µM] | -1.37% [at 18.9 µM] |
| CCC(=O)O[C@]1(C(=O)COC)[C@@H](C)C[C@H]2[C@@H]3CCC4=CC(=O)C=C[C@]4(C)C3(F)[C@@H](O)C[C@@]21C (stereo not given in full) | inactive | inactive | – | – |
| CC(C)OC(C)C | inactive | inactive | – | – |
| Cc1cc(C2(c3cc(C)c(O)cc3C)OS(=O)(=O)c3ccccc32)c(C)cc1O | inactive | inactive | – | – |
| CCOC(=O)C(=O)CCc1ccccc1 | inactive | inactive | – | – |
| C[C@@H]1O[C@@H](O[C@@H]2[C@@H](O)[C@H](OCCc3ccc(O)c(O)c3)O[C@H](CO[C@@H]3O[C@H](CO)[C@@H](O)[C@H](O)[C@H]3O)[C@H]2OC(=O)/C=C/c2ccc(O)c(O)c2)[C@H](O)[C@H](O)[C@H]1O | inactive | inactive | – | – |
| Cc1ccc(C(=O)Oc2ccc(C(O)CNC(C)(C)C)cc2OC(=O)c2ccc(C)cc2)cc1 (stereo not given) | inactive | inactive | – | – |
| Cc1cc(O)cc(C)c1Cl | inactive | inactive | – | – |
| CCc1cccc(C)c1N(C(=O)CS(=O)(=O)O)C(C)COC (stereo not given) | inactive | inactive | – | – |
| Nc1cccc([N+](=O)[O-])c1 | inactive | inactive | – | – |
| C[C@H](CCC(=O)NCC(=O)O)[C@H]1CC[C@H]2[C@@H]3[C@H](O)C[C@@H]4C[C@H](O)CC[C@]4(C)[C@H]3C[C@H](O)[C@]12C | inactive | inactive | – | – |
| CC(C)N=C=NC(C)C | inactive | inactive | – | – |
| NCCN1CCNC1=O | inactive | inactive | – | – |
| CC/C=C\CC/C=C/C(OCC)OCC | inactive | inactive | – | – |
| CC(=O)c1ccc2c(c1)Cc1ccccc1-2 | inactive | inactive | – | – |
| O=C(O)CCc1ccccc1 | inactive | inactive | – | – |
| [O-][n+]1ccc(Cl)cc1 | inactive | inactive | – | – |
| CCCOCCO | inactive | inactive | – | – |
| Cn1c(NCCN(CCO)CCCc2ccc([N+](=O)[O-])cc2)cc(=O)n(C)c1=O | inactive | inactive | – | – |
| O=[N+]([O-])c1ccc2[nH]ncc2c1 | inactive | inactive | – | – |
| Nc1ccnc(=O)[nH]1 | inactive | inactive | – | – |
| CCCCC[C@H](O)/C=C/[C@H]1[C@H](O)CC(=O)[C@@H]1C/C=C\CCCC(=O)O | inactive | inactive | – | – |
